Screening results as filed in PubChem.
KB-V1 cytotox = qHTS assay for MDR1-selective chemotherapeutics: Primary screen using the drug-selected MDR subline cells KB-V1; AID 1347076, 2019; hit rate 3.4% among 400,000; Potency, µM (highest dose often 46.1 µM), hits mostly cytotoxic; KB-V1 MDR cells viability, CellTiter-Glo, 72 h; further: on the % scale 0 is the no-effect control and ±100 the full control effect; nearly all actives have a fitted effect of over 60% in size
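KB-V1 cells (P-gp-expressing MDR subline of KB-3-1) in phenol-red-free DMEM with 10% FBS were exposed to library compounds over a concentration series for 72 h at 37 degrees C. Viability read by CellTiter-Glo luminescence; concentration-effect curves fitted after normalization.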
MCF10A rerep = A quantitative high throughput screen for small molecules that induce DNA re-replication in MCF 10a normal breast cells; MCF 10A DNA re-replication, Hoechst nuclear intensity, 48 h; Potency, µM (doses to about 46.1 µM), for the others: top-dose activity, positive = re-replication, actives largely listed as activators; hit rate 2.9% among 350,000; AID 624296, 2012; further: % of control where 0% means no effect; nearly all actives have a fitted effect of over 50% in size
KB-3-1 cytotox = qHTS assay for MDR1-selective chemotherapeutics: Primary screen using the parental adenocarcinoma cell KB-3-1. hit rate 1.4% among 400,000. KB-3-1 viability, CellTiter-Glo ATP luminescence, 72 h. Potency, µM (highest dose often 46.1 µM), most hits filed as cytotoxic; further: on the % scale 0 is the no-effect control and ±100 the full control effect; nearly all actives have a fitted effect of over 60% in size
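Viability of parental KB-3-1 cells, measured by CellTiter-Glo luminescence, followed a 72 h incubation at 37 °C with pinned compounds in phenol-red-free DMEM containing 10% FBS.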
SW480 rerep = A quantitative high throughput screen for small molecules that induce DNA re-replication in SW480 colon adenocarcinoma cells; SW480 DNA re-replication, Hoechst DNA content imaging, 48 h; Potency, µM (top dose mostly 46.1 µM), without a hit: at the highest dose re-replication activation, most hits filed as activators; hit rate 1.8% among 340,000; further: % of control where 0% means no effect; nearly all actives have a fitted effect of over 55% in size
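Quantitative HTS format with DMSO vehicle controls; 48 hr drug incubation at 37 C, then 40 min Hoechst staining and scanning imager measurement at 405 nm excitation.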
ELG1 repair inh = qHTS screen for small molecules that inhibit ELG1-dependent DNA repair in human embryonic kidney (HEK293T) cells expressing luciferase-tagged ELG1 | HEK293T ELG1-luciferase reporter, luminescence, 16 h; DNA damage induced by 5-fluorouridine | Potency, µM (doses to about 46.1 µM), inactives show top-dose activity change, negative = inhibition, most hits filed as inhibitors | hit rate 2.3% among 330,000 | AID 504467, 2011; further: on the % scale 0 is the no-effect control and ±100 the full control effect; nearly all actives have a fitted effect of over 55% in size
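HEK293T cells expressing luciferase-tagged ELG1 (2,000/well) received 5-Fluorouridine plus compound or DMSO for 16 hr at 37 °C. Luciferase was read by ONE-Glo luminescence after 30 min at room temperature.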
An asterisk follows results filed as active; i = inactive; ? = inconclusive; / = no result given; [ ] = dose if it differs, or a comment. Only some compounds are listed: those with a hit (about 8.2% of all), similar ones and a draw of the others. The call rests on the fitted dose curve; in most records, active means well fitted curve in the direction sought with a large enough effect; inconclusive means small, poorly fitted or top-dose-only effect, or another doubt; inactive means no such curve, though single readings can be large; an effect the other way counts as inactive or inconclusive. Potency means the concentration at half of the fitted maximal effect.

SMILES	KB-V1 cytotox	MCF10A rerep	KB-3-1 cytotox	SW480 rerep	ELG1 repair inh
CN(C)c1nc(C=C(C#N)C#N)c(Cl)n1-c1ccc(F)cc1	?	?	?	7.31µM*	?
CCn1c(SCC(=O)NCc2ccco2)nnc1-c1cccc(N(C)C)c1	i	/	i	/	/
Cc1ccc(OCC(=O)N2CCN(c3nnc(-c4ccccc4)c4ccccc34)CC2)cc1	4.11µM*	?	?	?	?
Cc1ccc(C(=O)N(C)CC(=O)Nc2cccc(F)c2)cc1S(=O)(=O)N1CCCCC1	i	1.1%	i	129.1%	-6.0%
CC(=O)Nc1ccc(N=Cc2c(O)c(C(=O)Nc3ccccc3)cc3ccccc23)cc1	?	3.66µM*	i	-5.0%	?
Cc1ccc(-c2nnc(COC(=O)c3cccs3)o2)cc1	i	5.5%	i	-4.6%	?
CCN(CC)c1ccc(/C=N/N2CCN(Cc3cccc4ccccc34)CC2)c(O)c1	16.4µM*	49.1%	i	5.7%	-16.6%
O=C(COc1ccc(F)cc1Br)Nc1ccccc1N1CCOCC1	8.2µM*	0.0%	i	4.3%	-28.9%
COc1ccccc1NS(=O)(=O)c1ccc2c(c1)CCN2C(=O)CCC(=O)O	i	0.3%	i	-0.2%	9.7%
COc1ccc(/C=C/C(=O)Nc2cc(C)nn2-c2nc3ccccc3[nH]2)cc1	16.4µM*	?	?	18.4µM*	?
Cc1cccc(N2CCN(C(=O)C3CCN(S(=O)(=O)c4c(C)noc4C)CC3)CC2C)c1 (centres undefined)	?	11.1%	i	-2.5%	20.6µM*
COc1cc(-c2nnc(SCC(=O)c3ccc(C)cc3)o2)cc(OC)c1OC	i	11.8%	i	?	?
COc1ccc2ncnc(NCc3cccs3)c2c1-c1ccc2c(c1)OCO2	i	/	?	/	/
COCc1cc(=O)[nH]c(SCCS(=O)(=O)c2ccc(Cl)cc2Cl)n1	?	16.4µM*	?	15.9%	?
CCC(c1nnc(SCC(=O)Nc2nnc(-c3ccccc3)o2)n1Cc1ccccc1)N(C)C (centres undefined)	23.1µM*	15.4%	i	2.4%	?
CN(Cc1ccccc1)c1nc2c(c(=O)n(C)c(=O)n2C)n1CCCc1ccccc1	i	25.9µM*	i	-1.9%	?
COc1ccc(CNC(=O)CCCn2nc(C)c([N+](=O)[O-])c2C)cc1OC	?	-1.1%	i	-4.5%	?
CC1CN(c2nc(Nc3ccccc3F)nc(N)c2[N+](=O)[O-])CC(C)O1 (centres undefined)	i	5.1%	i	34.0%	?
Cn1c(N2CCN(S(=O)(=O)c3ccc(Cl)cc3)CC2)nc2ccccc21	16.4µM*	-1.6%	i	-11.5%	?
Cc1cccc(N2CCC(N3CCN(C4CCCCC4)C(CCO)C3)CC2)c1C (centres undefined)	i	16.4µM*	i	-7.4%	-8.0%
CC1(C)C(=O)C=CC(=O)C(C)(C)C(=O)C=CC(=O)C(C)(C)C2=CC=C(O2)C(C)(C)C(=O)C=CC1=O	i	7.31µM*	?	?	/
C/C(=N/Nc1ccccc1[N+](=O)[O-])c1ccc([N+](=O)[O-])cc1	i	-4.2%	i	-10.6%	14.3%
CCNC(=O)/C(C#N)=C/c1c(N2CCN(Cc3ccc4c(c3)OCO4)CC2)nc2c(C)cccn2c1=O	i	-3.3%	i	-24.2%	20.6µM*
CC(C)(C)C(=O)NC(=S)NNC(=O)c1sc2ccccc2c1Cl	10.3µM*	11.6µM*	9.2µM*	?	?
CC(C)(C)OC(=O)NCCc1nnc(S(=O)(=O)Cc2ccc(Cl)cc2Cl)o1	i	7.31µM*	i	?	14.6%
SMILES	KB-V1 cytotox	MCF10A rerep	KB-3-1 cytotox	SW480 rerep	ELG1 repair inh
COC(=O)[C@]12CCCCC=C1N(Cc1cccc3ccccc13)C(=O)[C@H](CC(=O)N1CCCCC1)C2	?	/	i	/	/
CCCCn1cnc2c(=O)[nH]c(N)nc21	i	/	i	/	/
Cc1cc(N2CCN(C(=O)c3ccco3)CC2)c2ccccc2n1	i	0.6%	?	26.6%	-9.1%
COc1ccc(S(=O)(=O)Nc2cccc(S(=O)(=O)N3CCCCCC3)c2)cc1	i	-5.8%	i	8.1%	-8.3%
O=C(CSc1nc2ccccc2nc1N1CCCC1)Nc1ccc(F)cc1	i	22.8%	i	2.6%	1.3%
CC(C)(C)c1ccc(OCC(=O)NC(Cc2c[nH]c3ccccc23)C(=O)O)cc1 (centres undefined)	i	/	i	/	/
CC(Oc1ccccc1)C(=O)Nc1nc2c(s1)C(=O)CC(C)(C)C2 (centres undefined)	i	17.5%	i	-6.7%	-19.0%
Cc1onc(-c2ccccc2)c1C(=O)N/N=C(\N)COc1ccc(Cl)cc1	14.6µM*	14.8%	?	12.4%	2.9%
CCOC(=O)c1c(CN2CCOCC2)n(-c2ccccc2)c2cc(Br)c(O)cc12	i	-1.1%	i	-21.7%	23.1µM*
OC(CNCCc1ccc(C(F)(F)F)cc1)COc1ccc2ccccc2c1 (centres undefined)	?	5.8µM*	?	?	5.8%
O=C(CCN1C(=O)/C(=C/c2ccccc2F)SC1=S)NCCCn1ccnc1	i	20.6µM*	i	-6.3%	1.0%
CCOc1cc(N2CCOCC2)c(OCC)cc1NC(=O)c1cc(S(=O)(=O)N2CCOCC2)ccc1F	/	-6.2%	/	?	?
C/C(CC(=O)Nc1ccc(Cl)c(C(F)(F)F)c1)=N\NC(=O)c1cccc(O)c1	i	-0.1%	?	-1.9%	-8.8%
Cc1ccc2nc(SCC(=O)NC3CCS(=O)(=O)C3)[nH]c2c1 (centres undefined)	i	0.9%	i	-5.9%	8.0%
Cc1nnc(NC(=O)C2CCN(S(=O)(=O)c3ccc(F)c(Cl)c3)CC2)o1	i	0.5%	i	-2.0%	1.5%
Cc1ccc(-n2ncc3c(=O)[nH]c(SCC(=O)N4CCOCC4)nc32)cc1	i	25.9µM*	i	-5.0%	-4.1%
Cc1cc(NC(=O)c2ccco2)ccc1NC(=O)c1ccco1	23.1µM*	-1.9%	?	-5.3%	?
CCOc1ccc(NC(=O)NCCCN2CCCC2)cc1	i	-0.1%	i	-0.3%	2.5%
Nc1nc(CCl)nc(Nc2ccc3ccccc3c2)n1	23.1µM*	?	?	18.8%	2.3%
O=C1C=C(O)CC(c2ccc(Cl)c(Cl)c2)C1 (centres undefined)	i	5.01µM*	i	-1.4%[9.22 µM]	1.7%
O=[N+]([O-])c1cc(Cl)ccc1N1CCCC1	i	1.9%	i	3.4%	13.7%
CCOC(=O)c1cnc2c(C)cc(C)cc2c1NCCN1CCOCC1	i	/	i	/	/
O=C(OCC(=O)N1CCN(C(=O)c2ccco2)CC1)c1cccc(F)c1	i	11.8%	i	7.0%	?
